Values joined by “and” are separate entries in the source; they are usually repeats but may differ in a detail not shown here. Equal entries are not always repeated. Records with an inconclusive call do not appear. Active and inactive are the calls of the source. Unless noted, calls follow the shape of the dose curve; as a rule, active = well fitted curve in the direction sought with a large enough effect; inconclusive = small, poorly fitted or top-dose-only effect, or another doubt; inactive = no such curve, though single readings can be large; an effect the other way counts as inactive or inconclusive.
How the values were obtained:
[1] = Cell Viability - Mesenchymal (AID 546);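 also: cells exposed to compound for 40 hours before reading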
How it was run: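 CellTiter-Glo luminescence (intracellular ATP, 20 min room temperature) after 40 hr compound exposure at 37 °C of 1000 glomerulus-derived human kidney mesenchymal cells/well; AC50 values obtained by fitting qHTS concentration-response data to the Hill equation.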

[2] = Cellular Toxicity (caspase-3) SHSY5Y (AID 657)
How it was run: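 SH-SY5Y human neuroblastoma cells, 1500/well, exposed to compound for 16 hours at 37 °C in complete medium. Caspase-3/7 activity read by Caspase-Glo luminescence after 1 hr at room temperature, normalized to DMSO and 10 uM staurosporine; AC50 from Hill fit.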

[3] = Cellular Toxicity (caspase-3) BJ (AID 658);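 also: 0% = DMSO basal and 100% = 10 µM staurosporine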
How it was run: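 Caspase-Glo 3/7 luminescence, read 1 hr after reagent at room temperature, in normal BJ fibroblasts exposed 16 hours at 37 °C. AC50 values from Hill-equation concentration-response, scaled between DMSO basal and 10 uM staurosporine as 100%.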

[4] = Cellular Toxicity (caspase-3) MRC-5 (AID 659);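 also: 0% = DMSO basal and 100% = 10 µM staurosporine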
How it was run: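 Luminescent Caspase-Glo 3/7 read-out (1 h, room temperature) after a 16 h, 37 °C compound exposure of MRC-5 lung fibroblasts at 1500 cells/well. Concentration-response AC50 from Hill equation; 0% DMSO, 100% 10 uM staurosporine.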

[5] = Cellular Toxicity (caspase-3) Mesangial (AID 660);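 also: cells exposed to compound for 16 h before the caspase read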
How it was run: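 Seed cells derived from normal human renal glomeruli, incubate 5 h, add compounds across concentrations and incubate 16 h at 37 °C. Caspase 3/7 activation is then quantified by luciferase light, with AC50 derived by Hill modeling.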

[6] = Cellular Toxicity (caspase-3) SK-N-SH (AID 661);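 also: 0% = DMSO basal and 100% = 10 µM staurosporine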
How it was run: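 Cells were seeded and incubated 5 hr at 37 °C, dosed with compound over a concentration range for 16 hr, then given Caspase-Glo 3/7 reagent for 1 hr at room temperature before luminescence reading.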

[7] = Cellular Toxicity (caspase-3) Hek293 (AID 664); conditions: HEK293 caspase-3 activation, DMSO = 0%, 100 µM tamoxifen = 100%; at 92.2 µM (top of the series);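 also: cells exposed to compound for 16 h at 37 °C before readout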
How it was run: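 qHTS, HEK293 (human embryonic kidney), 16 h cpd exposure in complete medium. Caspase-3/7 activation = luminescence increase; normalized to DMSO/100 uM tamoxifen; Hill-fit AC50.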

[8] = Cellular Toxicity (caspase-3) N2a (AID 665);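 also: compound exposure lasted 16 h at 37 °C before readout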
How it was run: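 Caspase-3/7 activation, measured as increased luminescence from aminoluciferin release, is quantified in mouse N2a cells exposed to compounds for 16 h. Values are normalized to DMSO and 10 uM staurosporine, with AC50 derived by Hill modelling.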

[9] = Cell Viability - LYMP1-002 - Assay at 16 hr (AID 948);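 also: 0% = DMSO alone and full effect = 92 µM tetraoctylammonium bromide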
How it was run: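 LYMP1-002 human lymphoblastoid cells, 2500/well, were treated with compounds for 16 hr at 37 C in complete medium. Viability was read as intracellular ATP by CellTiter-Glo luminescence, and AC50 was derived from a Hill fit to concentration-response data.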

[10] = MultiTox-Fluor Cytotoxicity Assay - LYMP1-003 - Dead Cells (AID 961);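 also: 0% = DMSO and 100% = tetraoctylammonium bromide; nearly all actives have a fitted effect of over 70% in size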
How it was run: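 Human lymphoblastoid LYMP1-003 cells (2500/well) were treated with compounds for 16 hr at 37 C in complete medium. Dead-cell protease release was read by bis-AAF-R110 fluorescence (Ex/Em 485/520). AC50 came from Hill fits, normalized to DMSO and 15 uM tetraoctylammonium bromide.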

[11] = MultiTox-Fluor Cytotoxicity Assay - LYMP1-003 - Live Cells (AID 962);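 also: 0% = DMSO only and full loss = 92 µM tetraoctylammonium bromide; cytotoxic hits lower the live-cell protease signal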
How it was run: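 Acute cytotoxicity is scored as a drop in live-cell protease activity in human lymphoblastoid LYMP1-003 cells after 16 hr compound exposure at 37 C. AC50 values come from Hill-equation modelling of concentration-response data.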

[12] = Cell Viability - LYMP1-003 - Assay at 24 hr (AID 963);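 also: plate controls were DMSO only for no effect and tetraoctylammonium bromide positive control for full effect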
How it was run: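 Cytotoxicity is scored as a concentration-dependent fall in ATP-linked luciferase signal in human lymphoblastoid LYMP1-003 cells treated 24 hr at 37 C in complete culture medium.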

[13] = Cell Viability - LYMP2-013 (AID 970);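 also: cells exposed to compound for 24 h at 37 °C; 0% = DMSO only and full inhibition = tetraoctylammonium bromide control; nearly all actives have a fitted effect of over 55% in size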
How it was run: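 Cytotoxicity is scored as a concentration-dependent drop in intracellular ATP in human lymphoblastoid cells after 24 hr compound exposure at 37 C. ATP is quantified by luciferase luminescence, and AC50 values come from Hill-equation modeling.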

[14] = Cell Viability - LYMP2-007 (AID 979);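 also: cells exposed to compound for 24 h before reading; 0% = DMSO only and the negative end = 92 µM tetraoctylammonium bromide; nearly all actives have a fitted effect of over 60% in size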
How it was run: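 Cells are seeded at 2500 per well and rested 5 hr. Compounds are then added over a concentration series for 24 hr at 37 C. CellTiter-Glo is added for 30 min at room temperature before luminescence reading.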

[15] = Cell Viability - LYMP2-008 (AID 980);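 also: cells exposed to compound for 24 h at 37 °C; % is scaled to controls: 0 for no effect and ±100 for the full control effect; nearly all actives have a fitted effect of over 60% in size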
How it was run: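 Cells seeded at 2500/well and rested 5 hr at 37 C; compounds added over a concentration range and incubated 24 hr at 37 C; CellTiter-Glo added, 30 min at room temperature; luminescence read and AC50 fitted with Hill model.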

[16] = Cell Viability - LYMP2-014 (AID 983);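 also: cells exposed to compound for 24 h at 37 °C; plate controls were DMSO only for no effect and 92 µM tetraoctylammonium bromide for full effect; nearly all actives have a fitted effect of over 50% in size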
How it was run: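 Cells are plated at 2500/well and left 5 hr at 37 C. Compounds are added across a concentration range and incubated 24 hr at 37 C in complete medium. CellTiter-Glo is added, and luminescence is read after 30 min at room temperature.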

[17] = qHTS Assay for Identification of Small Molecule Inducers of Hypoxia Response (AID 2120; active = well fitted curve in the direction sought with a large enough effect in the signal ratio, with a control signal flat, not every such curve was filed as active; the % refers to the signal ratio; also: 0% is about no effect)
How it was run: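 Cell-based qHTS for reporter induction: hypoxia response element controlled beta-lactamase in ME-180 cells. Compounds incubated 17 h at 37 degrees C; activity from blue/green (460/530 nm) ratio, inducers ranked by AC50.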

[18] = target: Peroxisome proliferator-activated receptor alpha (Homo sapiens) (UniProt Q07869); assay: qHTS assay for small molecule agonists of the peroxisome proliferator-activated receptor alpha (PPARalpha) signaling pathway (AID 651778); conditions: PathHunter PPARalpha complementation, chemiluminescence, 6 h; stronger effect = higher value; also: % of control where 0% means no effect
How it was run: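 Chemiluminescence from complemented enzyme reported PPARalpha activation in cells after 6 hr of compound treatment at 37 C. The detection reagent was incubated for 60 min at room temperature, and compounds were scored as agonists.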

[19] = qHTS assay for small molecule agonists of the antioxidant response element (ARE) signaling pathway measured by Nrf2-dependant transcriptional activity - cell viability counter screen (AID 720653; active = well fitted curve in the direction sought with a large enough effect in the repeat runs; an effect the other way counts as inactive or inconclusive; also: % is scaled to controls: 0 for no effect and ±100 for the full control effect); conditions: ARE-bla HepG2 viability, CellTiter-Glo ATP luminescence, 16 h; stronger effect = lower value
How it was run: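 Cytotoxicity counter screen: intracellular ATP quantified by CellTiter-Glo luminescence in the same ARE-bla HepG2 plates, after 16 h compound exposure and a 2 h beta-lactamase substrate step.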

[20] = qHTS assay for cell viability of the p53RE-bla HCT-116 cell line (AID 743292); also: % is scaled to controls: 0 for no effect and ±100 for the full control effect; nearly all actives have a fitted effect of over 55% in size
How it was run: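 Luminescent ATP quantitation (CellTiter-Glo) served as the viability read-out; reagent was added after 16 h compound exposure at 37 C and read after 30 min at room temperature. Cells: p53RE-bla HCT-116, 4,000 per well.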

Peroxisome proliferator-activated receptor alpha (Homo sapiens), sequence (Q07869 whole entry, looked up): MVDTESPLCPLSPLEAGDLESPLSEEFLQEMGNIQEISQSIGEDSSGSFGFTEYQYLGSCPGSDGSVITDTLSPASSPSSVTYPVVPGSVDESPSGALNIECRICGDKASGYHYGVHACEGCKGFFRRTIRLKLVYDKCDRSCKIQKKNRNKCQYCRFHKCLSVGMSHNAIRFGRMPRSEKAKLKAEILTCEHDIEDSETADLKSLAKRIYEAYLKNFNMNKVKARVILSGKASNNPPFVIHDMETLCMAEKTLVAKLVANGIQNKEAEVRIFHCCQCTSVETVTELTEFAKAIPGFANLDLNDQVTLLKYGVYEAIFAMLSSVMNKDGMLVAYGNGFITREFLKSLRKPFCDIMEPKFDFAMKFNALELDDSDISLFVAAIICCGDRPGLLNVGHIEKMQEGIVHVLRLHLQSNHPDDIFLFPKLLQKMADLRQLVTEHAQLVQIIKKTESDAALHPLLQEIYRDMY

O=c1ccc(=O)[nH][nH]1
inactive: Potency [1] | outcome [2] | outcome [3] | outcome [4] | outcome [5] | Potency [6] | caspase-3 activation [7] -1% | outcome [8] | outcome [9] | Potency [10] | outcome [11] | outcome [12] | Potency [13] | Potency [14] | Potency [15] | Potency [16] | Potency [17] | max response [18] -0.0075% and -1.1% | max response [19] 27.2% and 14.4% | Potency [20]

O=[N+]([O-])c1cccc(CCl)c1
inactive: Potency [1] | outcome [2] | outcome [3] | outcome [4] | outcome [5] | Potency [6] | caspase-3 activation [7] -1.48% | outcome [8] | outcome [9] | Potency [10] | outcome [11] | outcome [12] | Potency [13] | Potency [15] | Potency [16] | Potency [17] | max response [18] 0.189% | max response [19] -3.2% | Potency [20]

Cc1cnc[nH]1
inactive: Potency [1] | outcome [2] | outcome [4] | outcome [5] | Potency [6] | caspase-3 activation [7] -0.172% | outcome [8] | outcome [9] | Potency [10] | outcome [11] | outcome [12] | Potency [13] | Potency [14] | Potency [15] | Potency [16] | Potency [17] | max response [18] -0.863% | max response [19] -3.19% | Potency [20]

CCCC[N+](=O)[O-]
inactive: Potency [1] | outcome [2] | outcome [3] | outcome [4] | outcome [5] | Potency [6] | caspase-3 activation [7] 23.2% | outcome [8] | outcome [9] | Potency [10] | outcome [11] | outcome [12] | Potency [13] | Potency [15] | Potency [16] | Potency [17] | max response [18] 1.08% | max response [19] -1.65% | Potency [20]

ClCCOCCCl
inactive: Potency [1] | outcome [2] | outcome [3] | outcome [4] | outcome [5] | Potency [6] | caspase-3 activation [7] -1.83% | outcome [8] | outcome [9] | Potency [10] | outcome [11] | outcome [12] | Potency [13] | Potency [14] | Potency [15] | Potency [16] | Potency [17] | max response [18] -1.95% | max response [19] -1.62% | Potency [20]

Nc1cc(Cl)cc(Cl)c1
inactive: Potency [1] | outcome [2] | outcome [3] | outcome [4] | outcome [5] | Potency [6] | caspase-3 activation [7] 1.09% | outcome [8] | outcome [9] | Potency [10] | outcome [11] | outcome [12] | Potency [13] | Potency [14] | Potency [15] | Potency [16] | Potency [17] | max response [18] 0.393% | max response [19] -13% | Potency [20]

Nc1ccc(-c2ccc(N)cc2)cc1
inactive: Potency [1] | outcome [2] | outcome [3] | outcome [4] | outcome [5] | Potency [6] | caspase-3 activation [7] 0.43% | outcome [8] | outcome [9] | Potency [10] | outcome [11] | outcome [12] | Potency [13] | Potency [14] | Potency [15] | Potency [16] | Potency [17] | max response [18] -0.279% | max response [19] -3.71% | Potency [20]

O=C(Cl)OCc1ccccc1
inactive: Potency [1] | outcome [2] | outcome [3] | outcome [4] | outcome [5] | Potency [6] | caspase-3 activation [7] 0.783% | outcome [8] | outcome [9] | Potency [10] | outcome [11] | outcome [12] | Potency [13] | Potency [14] | Potency [15] | Potency [16] | Potency [17] | max response [18] 0.201% | max response [19] 6.86% | Potency [20]

COC(=O)c1ccccc1N
inactive: Potency [1] | outcome [2] | outcome [3] | outcome [4] | outcome [5] | Potency [6] | caspase-3 activation [7] -1.69% | outcome [8] | outcome [9] | Potency [10] | outcome [11] | outcome [12] | Potency [13] | Potency [14] | Potency [15] | Potency [16] | Potency [17] | max response [18] -6.67% | max response [19] -7.9% | Potency [20]

O=C(Cl)c1ccccc1F
inactive: Potency [1] | outcome [2] | outcome [3] | outcome [4] | outcome [5] | Potency [6] | caspase-3 activation [7] 1.06% | outcome [8] | outcome [9] | Potency [10] | outcome [11] | outcome [12] | Potency [13] | Potency [14] | Potency [15] | Potency [16] | Potency [17] | max response [18] -1.25% | max response [19] 6.36% | Potency [20]

N#CCCC#N
inactive: Potency [1] | outcome [2] | outcome [3] | outcome [4] | outcome [5] | Potency [6] | caspase-3 activation [7] 1.14% | outcome [8] | outcome [9] | Potency [10] | outcome [11] | outcome [12] | Potency [13] | Potency [14] | Potency [15] | Potency [16] | Potency [17] | max response [18] -2.27% | max response [19] 1.41% | Potency [20]

Oc1ccc(Cl)c(Cl)c1
inactive: Potency [1] | outcome [2] | outcome [3] | outcome [4] | outcome [5] | Potency [6] | caspase-3 activation [7] 0.945% | outcome [8] | outcome [9] | Potency [10] | outcome [11] | outcome [12] | Potency [13] | Potency [14] | Potency [15] | Potency [16] | Potency [17] | max response [18] -3.58% | max response [19] -2.38% | Potency [20]

Nc1cc(Cl)ccc1Cl
inactive: Potency [1] | outcome [2] | outcome [3] | outcome [4] | outcome [5] | Potency [6] | caspase-3 activation [7] -0.435% | outcome [8] | outcome [9] | Potency [10] | outcome [11] | outcome [12] | Potency [13] | Potency [14] | Potency [15] | Potency [16] | Potency [17] | max response [18] -1.24% | max response [19] 5.24% | Potency [20]
